# Bioassay records: PubChem BioAssay, Broad Institute
# Glyco luc inh: increase of ERlucT glycosylation luciferase signal, primary screen, N-linked glycosylation inhibitor project, D54 ERlucT cells, luminescence, set 2. AID 588692, 2011. reporter increase, % at 12.5 µM. D54 ERlucT glycosylation luciferase reporter, 24 h; percent of 100 nM tunicamycin response. actives 0.23% (n = 360,000);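 active = mean luciferase reporter signal, scaled so untreated is 0 and the glycosylation-blocking control 100, at or above a set limit in every replicate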;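 note: luciferase carries N-glycosylation sites so blocking glycosylation raises the light; 0% = median of neutral control wells and 100% = median of 100 nM tunicamycin wells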
# CASP6 VEID inh: human caspase-6 inhibitors, primary screen, biochemical, VEID-R110 fluorescence, single point, set 2. P55212. purified caspase-6, Z-VEID-R110 cleavage fluorescence. actives 0.53% (n = 350,000). inhibition, % at 12.5 µM;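 active = mean inhibition across replicates at least about 35%, with every replicate also reaching that limit, limit read from the data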;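 note: 0% = median of neutral control wells and 100% = no fluorescence left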
# CDK5 p35 inh: inhibitors of human CDK5/p35 kinase, primary screen, biochemical, single concentration; Recombinant CDK5/p35, ADP-Glo luminescence, 60 min; inhibition, % at 10 µM; actives 0.01% (n = 330,000); AID 488839, 2010;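 active = highest replicate inhibition of at least 50% and at least 75% of replicates reaching 50%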;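 note: plate controls were DMSO neutral control for no effect and GW8510 at 10 µM for full effect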
# Target sequence (Q00535 whole entry, looked up): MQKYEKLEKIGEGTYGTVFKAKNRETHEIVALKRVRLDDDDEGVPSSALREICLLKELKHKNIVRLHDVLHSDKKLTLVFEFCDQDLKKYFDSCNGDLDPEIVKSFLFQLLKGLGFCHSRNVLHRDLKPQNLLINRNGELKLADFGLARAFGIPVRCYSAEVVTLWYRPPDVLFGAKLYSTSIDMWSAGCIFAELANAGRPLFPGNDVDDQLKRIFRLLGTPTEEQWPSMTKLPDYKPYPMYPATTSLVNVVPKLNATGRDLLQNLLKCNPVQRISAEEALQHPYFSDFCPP
# Target sequence (Q15078 whole entry, looked up): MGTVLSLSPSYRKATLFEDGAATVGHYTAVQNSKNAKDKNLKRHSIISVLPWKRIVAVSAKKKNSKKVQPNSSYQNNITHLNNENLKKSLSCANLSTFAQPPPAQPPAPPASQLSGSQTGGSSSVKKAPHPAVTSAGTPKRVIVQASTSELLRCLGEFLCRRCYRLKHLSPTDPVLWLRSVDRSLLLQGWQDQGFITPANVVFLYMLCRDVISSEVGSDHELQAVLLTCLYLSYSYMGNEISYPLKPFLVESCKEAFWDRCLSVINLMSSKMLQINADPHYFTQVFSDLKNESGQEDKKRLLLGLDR
# ALR inh: inhibitors of human ALR sulfhydryl oxidase, primary screen, biochemical, H2O2 detection, HRP-luminol luminescence, single point | FAD-linked sulfhydryl oxidase ALR (Homo sapiens), P55789 | purified ALR, DTT oxidation | inhibition, % (concentration not given with the values) | actives 3.8% (n = 290,000);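 active = mean replicate inhibition above about 79%, with every replicate also reaching it, limit read from the data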
# NSD2 HMT inh: NSD2 histone methyltransferase inhibitors, primary screen, biochemical, AlphaScreen, single concentration, set 2; Histone-lysine N-methyltransferase NSD2 (Homo sapiens), O96028; NSD2 peptide methylation, 120 min; inhibition, % at 12.5 µM; actives 0.54% (n = 310,000); in the data active = inhibition above about 50%
# Mot1-301 SUMO: yeast Mot1-301 growth rescue at high temperature, primary screen, SUMOylation pathway inhibitor project, S. cerevisiae, ATP luminescence, 38.5C; S. cerevisiae Mot1-301 growth rescue; percent above DMSO median, 100 means doubled; AID 2716, 2010; actives 1% (n = 320,000); growth rescue, % at 18.8 µM;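 active = every valid replicate shows activation above 250% relative to neutral control wells; inactive = the rest, any valid replicate at or below 250%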;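 note: OY570 slx delta 5 strain wells were the positive control but not used for scaling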
# Alpha artifact: AlphaScreen signal interference with preloaded methylated product, dose response, artefact control for NSD2 inhibitor project, biochemical, cherry-picked samples; shares compounds with NSD2 HMT inh; AlphaScreen artifact counterscreen, preloaded methylated H4 peptide; AC35, µM (doses to about 10 µM), inactives show at the highest dose activity change, negative = signal loss; actives 9.4% (n = 1,500); call rule not given here
# Numbers without * were called inactive; i = inactive; / = not tested or not shown; + = active, no number. Shown are actives, neighbours in structure and some others; about 3.9% of the full set was active somewhere.
SMILES,Glyco luc inh,CASP6 VEID inh,CDK5 p35 inh,ALR inh,NSD2 HMT inh,Mot1-301 SUMO,Alpha artifact
COc1ccc(OC)c2[nH]c(=O)c(CCNC(=O)c3cc4ccccc4oc3=O)cc12,/,/,/,/,5.0,/,/
CC1(C)CN(c2cccc(C#N)c2)C1=O,2.2,-1.0,3.3,-4.9,55.9*,-15.6,-3.4%
COc1cccc2c1C(=N)c1c(O)c3c(c(O)c1C2=O)CC(O)(C(C)=O)CC3OC1CC(N)C(O)C(C)O1 (configuration not stated),-2.5,/,4.4,/,56.1*,/,8.46µM*
CC(=O)Nc1ccc(CN2CCC(N3CCC(C(=O)NC4CC4)CC3)CC2)cc1,0.3,-2.9,/,/,-0.6,/,/
CCCc1cc(C(=O)Nc2sc(C)c(CC)c2C#N)no1,-0.4,1.0,5.0,/,/,94.5,/
N#C[C@@H]1[C@H](c2ccc(C3=CCCCC3)cc2)[C@H](CO)N1C(=O)CN1CCOCC1,/,-2.1,/,/,/,/,/
COc1ccccc1OCC(=O)Nc1ccc(S(=O)(=O)N2CCCC2)cc1,-1.6,-0.1,-1.0,7.7,69.5*,-14.0,-1.7%
CCOC(=O)c1c(C)oc2c1c(C=NCCC(=O)O)c(O)c1ccccc12,-0.2,30.9,0.0,62.2,163.6*,1.5,0.4%
CCOC(=O)c1ccc(CC(=O)c2ccc(O)c(O)c2O)o1,0.2,16.0,0.9,/,91.2*,/,-8.4%
O=C(NCc1ccccc1)[C@H]1N[C@H]2c3cccc(=O)n3C[C@H]2[C@@H]1CO,/,-2.1,/,/,/,/,/
CSc1nnc(-c2ccco2)c(-c2ccco2)n1,3.2,48.0*,-0.1,4.9,113.7*,-23.6,-8.0%
Cc1cc(C)n(CCC(=O)N2CCN(S(=O)(=O)c3ccccc3)CC2)n1,-0.4,2.3,-1.7,0.0,54.0*,238.2,0.5%
Cc1ccc2c(c1)[C@H]1[C@H](CO2)[C@H](c2ccccc2)[C@]2(C)C(=O)Nc3ccc(F)cc3C(=O)N12,14.3,4.9,2.4,/,/,/,/
CCCN1CN(CCc2ccccc2)CNC1=S,1.4,/,/,-21.7,-0.8,i,/
Nc1c(C(=O)OCC2CCCO2)c2nc3ccccc3nc2n1C1CCCCC1 (configuration not stated),7.3,9.9,-0.1,-57.0,75.9*,16.6,-7.0%
O=C(Nc1ccc2c(c1)[C@H]1C[C@H](CC(=O)N3CCOCC3)O[C@@H](CO)[C@H]1O2)c1cccnc1,/,-3.8,/,/,/,/,/
CCN1/C(=C2/OC(=S)N(C)C2=O)Sc2ccccc21,0.5,/,-0.5,/,-1.3,/,/
O=C(NNc1cc(N2CCOCC2)nc(N2CCOCC2)n1)c1ccc([N+](=O)[O-])cc1,4.5,7.0,4.4,/,128.7*,/,-3.7%
Cc1ccc(-c2ccc3c(c2)O[C@@H](CN(C)Cc2ccncc2)[C@H](C)CN([C@H](C)CO)S3(=O)=O)cc1,/,2.4,/,/,/,/,/
Cc1c(CN(C)C)c2c(n1Cc1ccccc1)C(=O)c1ccccc1-2,0.6,/,-0.3,2.2,92.7*,-21.2,5.73µM*
COC(=O)c1cc(=O)n(Cc2cccs2)c(=Nc2ccc(F)cc2)s1,22.5,-0.6,-4.2,3.0,/,-8.8,/
Cc1cccc(N2CCN(S(=O)(=O)c3c(C)nc4scc(C)n4c3=O)CC2C)c1 (configuration not stated),-1.3,-0.4,0.6,68.3,105.0*,187.8,1.2%
C[C@@H]1CN([C@H](C)CO)C(=O)c2cccc(NS(=O)(=O)c3ccc(F)cc3)c2O[C@@H]1CN(C)C(=O)Nc1cccc2ccccc12,/,7.9,/,/,/,/,/
Cc1ccc(N2C(=O)CSCC2=O)cc1,-4.7,/,0.9,3.4,1.2,124.9,/
O=C(NCCN1CCCC1)[C@@H]1[C@@H](CO)[C@@H]2Cn3c(cccc3=O)[C@@H]2N1Cc1ccccn1,/,2.3,/,/,/,/,/
SMILES,Glyco luc inh,CASP6 VEID inh,CDK5 p35 inh,ALR inh,NSD2 HMT inh,Mot1-301 SUMO,Alpha artifact
COC(=O)c1ccc(C)c(NC(=O)CSc2nc3[nH]c(=O)cc(O)c3s2)c1,2.4,-0.6,-0.3,1.6,3.0,56.5,/
O=C1CC(N2CCOCC2)=NN1c1ccc([N+](=O)[O-])cc1,0.4,15.5,-1.3,-128.4,110.0*,4.3,-0.5%
Cc1ccc(S(=O)(=O)Nc2ccc3c(c2)CC(=O)N([C@H](C)CO)C[C@H](C)[C@@H](CN(C)CC2CCCCC2)O3)cc1,/,3.0,/,/,/,/,/
NC1=C(Br)C(=O)c2ncccc2C1=O,-20.2,99.6*,0.0,/,101.5*,/,4.6%
C[C@H](CO)N1C[C@H](C)[C@H](CN(C)Cc2ccc(Cl)c(Cl)c2)OCc2cn(nn2)CCCC1=O,/,-1.5,/,/,/,/,/
O=C(O)CC1S/C(=N\N=C/c2ccccc2)N(c2ccc(O)cc2)C1=O (configuration not stated),0.5,2.0,2.5,5.4,-1.3,62.8,/
O=C(NCC[C@@H]1CC[C@@H](NC(=O)C2CCCCC2)[C@@H](CO)O1)Nc1ccc(Cl)cc1,/,1.7,/,/,/,/,/
Cc1ccc(C(=O)Nc2ccc(CC(=O)O)cc2)o1,0.5,/,-0.5,-1.1,126.2*,1.4,-3.1%
NC1=NC(=Nc2ccc(Br)cc2)c2ccccc21,1.7,0.4,-2.0,46.5,52.9*,6.7,-9.4%
CO[C@H]1CN(C)C(=O)c2ccc(NC(=O)c3ccc(F)cc3)cc2OC[C@H](C)N(C(=O)c2ccc(F)cc2)C[C@@H]1C,/,0.7,/,/,/,/,/
C[C@H]1CN([C@@H](C)CO)C(=O)c2cc(C#CC3CCCCC3)cnc2O[C@@H]1CN(C)S(=O)(=O)c1ccccc1,/,-1.9,/,/,/,/,/
CC1CCCCC1NC(=O)COC(=O)c1ccc2c(=O)n3c(nc2c1)CCC3 (configuration not stated),-0.5,-0.3,-2.0,/,117.3*,2.2,-1.4%
COc1ccccc1OCC(=O)Nc1ccccc1C(=O)N1CCCC1,0.5,-0.5,-5.4,0.3,80.0*,5.2,-2.8%
CC(C)(C)c1cc[n+](C2=C([O-])c3ccccc3C(=O)/C2=N\S(=O)(=O)c2cccs2)cc1,-19.7,32.6,/,-24.9,61.5*,1.7,-6.4%
